This excerpt belongs to a sample that is enriched for hits.
YB-1 expression: YB-1 expression inhibition; U2OS, qRT-PCR YB-1 vs CDIP delta delta Cp, 16 h; hits give high values; zero = DMSO, each unit about twofold; delta delta Cp (YB-1 minus CDIP) (concentration not given with the values); 30,000 tested, 0.37% active;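 active = delta delta Cp rounded down to an integer at or above 3, about 3 SD of DMSO wells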;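 note: higher means less YB-1 transcript or more CDIP transcript relative to DMSO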
ROS inducer: inducers of reactive oxygen species in cancer cells. U2OS ROS induction, H2DCF-DA fluorescence. ROS induction (% of piperlongumine), % at 10 µM. 46,000 tested, 2% active; in the data active = ROS induction above about 79%, passing the limit was not always enough; inconclusive = no clear call, values can overlap the other calls;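 note: 0% = DMSO vehicle median and 100% = reference compound median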
PD-1 reverse act: reversal of PD-1 mediated T-cell inhibition. 29,000 tested, under 10 active. AID 2316. activation, % (test concentration not listed). primary human CD4 T cells, PD-L1 beads, CellTiter-Glo 96 h; call rule not given here;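 note: 0% = median vehicle wells and 100% = positive control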
NOMO-1 viab: STK33 inhibitor candidate reducing NOMO-1 cell viability; NOMO-1 AML viability, CellTiter-Glo luminescence, 72 h; inhibition, % (test concentration not listed); 37,000 tested, 7.5% active; AID 2330; in the data active = inhibition above about 80%; inconclusive = no clear call, values can overlap the other calls
Numbers without * were called inactive.

How did COc1cc(N=C(C)c2c(C)[nH]n(-c3nc4ccccc4s3)c2=O)cc(OC)c1 do in these assays?
ROS inducer: 7

How did C[C@H](CO)N1C[C@H](C)[C@H](CN(C)Cc2ccc3c(c2)OCO3)Oc2ccc(NC(=O)Cc3ccccc3)cc2C1=O do in these assays?
YB-1 expression: 0.69; ROS inducer: -6; PD-1 reverse act: -2; NOMO-1 viab: 109*

What do the screens show for `CCOC(=O)C1=CN(c2ccc(C)c(C)c2)C=C(C(=O)OCC)C1c1ccccc1F`?
ROS inducer: 96*

What do the screens show for `C[C@H]1CN([C@@H](C)CO)C(=O)c2cc(NS(=O)(=O)c3ccc(Cl)cc3)ccc2O[C@@H]1CN(C)Cc1ccc(Cl)c(Cl)c1`?
YB-1 expression: 0.056; ROS inducer: 53; PD-1 reverse act: -4; NOMO-1 viab: 100*

What do the screens show for `C[C@@H]1CN([C@H](C)CO)C(=O)Cc2cc(NC(=O)Nc3cccc4ccccc34)ccc2O[C@@H]1CN(C)Cc1ccc(-c2ccccc2)cc1`?
YB-1 expression: -0.1; ROS inducer: 15; PD-1 reverse act: -3; NOMO-1 viab: 94*

What do the screens show for `C=C1[C@@H]2CC[C@H]3[C@@]4(C)C(C[C@H](OC(=O)[C@]5(C)O[C@@H]5C)[C@]3(C2)[C@@H]1OC(C)=O)[C@](C)(C(=O)OC)CC[C@H]4OC(C)=O` (some centres not stated)?
YB-1 expression: 0.79; ROS inducer: 12; PD-1 reverse act: -1; NOMO-1 viab: 88*

Results for COc1ccc(CN(C)C[C@H]2Oc3ccc(NC(=O)Nc4ccc(C(F)(F)F)cc4)cc3C(=O)N([C@@H](C)CO)C[C@H]2C)cc1 ?
YB-1 expression: -0.14; ROS inducer: -6; PD-1 reverse act: -6; NOMO-1 viab: 126*

Results for C[C@H](CO)N1C[C@H](C)[C@H](CN(C)Cc2ccccc2)Oc2ccc(NC(=O)Nc3ccc(C(F)(F)F)cc3)cc2C1=O ?
YB-1 expression: -0.37; ROS inducer: -7; PD-1 reverse act: -5; NOMO-1 viab: 91*

Results for Cc1nnc(SC(c2ccccc2)c2ccccc2)s1 ?
ROS inducer: 1

What do the screens show for `Cc1cccc(-n2c(SCC(=O)Nc3ccc(C)cc3Br)nnc2-c2ccncc2)c1`?
ROS inducer: 16; PD-1 reverse act: -1; NOMO-1 viab: 11

How did COc1ccc(S(=O)(=O)N(C)C[C@@H]2Oc3ccc(NC(=O)Nc4ccc5c(c4)OCO5)cc3CC(=O)N([C@H](C)CO)C[C@H]2C)cc1 do in these assays?
YB-1 expression: -0.013; ROS inducer: 26; NOMO-1 viab: -12

How did COC(=O)c1c(N)c(C#N)c2n1CCC2 do in these assays?
ROS inducer: 1

What do the screens show for `COc1ccc(-c2nnc(SCC(=O)Nc3cccc(F)c3)n2C)cc1`?
ROS inducer: -1; PD-1 reverse act: 1; NOMO-1 viab: -6

How did Cc1cc2ccccc2c(=O)n1CC(=O)NCC(=O)NCC1COc2ccccc2O1 (configuration not stated) do in these assays?
ROS inducer: -18

Results for C[C@H](CO)N1C[C@H](C)[C@H](CN(C)Cc2ccc(C(F)(F)F)cc2)Oc2c(NC(=O)c3ccc(-c4nccs4)cc3)cccc2C1=O ?
YB-1 expression: 0.0057; ROS inducer: 24; NOMO-1 viab: 98*

What do the screens show for `C[C@H]1CN([C@@H](C)CO)C(=O)c2cc(NS(=O)(=O)c3ccc(F)cc3)ccc2O[C@H]1CN(C)Cc1ccc(Cl)c(Cl)c1`?
YB-1 expression: 0.17; ROS inducer: 6; PD-1 reverse act: 1; NOMO-1 viab: 11

What do the screens show for `COc1ccc(S(=O)(=O)NC(CC(=O)O)C(C)C)cc1` (configuration not stated)?
ROS inducer: 7

How did C[C@H](CO)N1C[C@H](C)[C@@H](CN(C)Cc2ccc(Oc3ccccc3)cc2)Oc2c(NC(=O)c3nc4ccccc4s3)cccc2C1=O do in these assays?
YB-1 expression: 1.4; ROS inducer: 39; PD-1 reverse act: -2; NOMO-1 viab: 87*

What do the screens show for `C[C@H]1CN([C@@H](C)CO)C(=O)c2cccc(NS(=O)(=O)c3ccccc3)c2O[C@H]1CN(C)Cc1ccc(C(=O)Nc2ccccc2N)cc1`?
YB-1 expression: 0.063; ROS inducer: 9; PD-1 reverse act: 0; NOMO-1 viab: 120*

What do the screens show for `COC(=O)c1cc2c(N)c(C(=O)OC)sc2nc1C(OC)OC`?
ROS inducer: -4

How did COc1ccc(N(CC(=O)Nc2ccc(C)cc2C)S(C)(=O)=O)cc1 do in these assays?
ROS inducer: -2; PD-1 reverse act: 1; NOMO-1 viab: 5

How did O=C(O)c1ccc(CSc2nc(-c3ccccc3)cc(C(F)(F)F)n2)cc1 do in these assays?
ROS inducer: 27

What do the screens show for `CC(O)(C(=O)Nc1ccc(S(=O)(=O)c2ccccc2)cc1)C(F)(F)F` (configuration not stated)?
YB-1 expression: -0.079; ROS inducer: -5; NOMO-1 viab: 38

How did C[C@H](CO)N1C[C@H](C)[C@H](CN(C)Cc2ccc(Cl)c(Cl)c2)Oc2ccc(NC(=O)Nc3ccc(C(F)(F)F)cc3)cc2CC1=O do in these assays?
YB-1 expression: -0.038; ROS inducer: 14; PD-1 reverse act: 1; NOMO-1 viab: 124*

Results for Fc1cccc(Cl)c1CSc1ccccc1C1=NCCCN1 ?
YB-1 expression: -0.068; ROS inducer: -5; PD-1 reverse act: 2; NOMO-1 viab: 15

How did Cc1ccc2nc(SCC(=O)NCc3ccccc3)[nH]c2c1 do in these assays?
ROS inducer: 6; PD-1 reverse act: 2; NOMO-1 viab: 12

Results for C[C@@H]1CN([C@H](C)CO)C(=O)c2cccc(NC(=O)c3cnccn3)c2O[C@H]1CN(C)Cc1ccc(Cl)c(Cl)c1 ?
YB-1 expression: 0.082; ROS inducer: 30; PD-1 reverse act: -6; NOMO-1 viab: 96*

What do the screens show for `C[C@@H]1CN([C@H](C)CO)C(=O)c2cc(NC(=O)Nc3cccc4ccccc34)ccc2O[C@@H]1CN(C)Cc1ccc2c(c1)OCO2`?
YB-1 expression: 0.15; ROS inducer: -6; PD-1 reverse act: -1; NOMO-1 viab: 22

How did Cc1ccc(-c2nn(C)c(=O)c3ccccc23)cc1S(=O)(=O)N1CCN(CCO)CC1 do in these assays?
ROS inducer: -1; PD-1 reverse act: 1; NOMO-1 viab: 12

Results for COc1ccc(-n2c(SCCCN3C(=O)c4cccc5cccc(c45)C3=O)nnc2-c2ccncc2)cc1 ?
ROS inducer: 88*; PD-1 reverse act: -2; NOMO-1 viab: -2

How did COc1ccc(OC)c(NC(=O)Cc2c(OC)ccc3cc(Br)ccc23)c1 do in these assays?
NOMO-1 viab: 30

How did CC(C)(C)C1CC=C2[C@H](C1)[C@@H](c1ccsc1)C(C#N)=C(N)C2(C#N)C#N (some centres not stated) do in these assays?
YB-1 expression: -0.28; ROS inducer: 25; PD-1 reverse act: 0; NOMO-1 viab: 23

How did C[C@@H]1CN([C@@H](C)CO)C(=O)c2cccc(NC(=O)CCCCCC(=O)Nc3ccccc3N)c2O[C@@H]1CN(C)S(=O)(=O)c1ccc(F)cc1 do in these assays?
YB-1 expression: 0.21; ROS inducer: 19; PD-1 reverse act: 1; NOMO-1 viab: 92*

What do the screens show for `N#Cc1c(C(F)(F)F)cc(-c2cccs2)nc1SCC(=O)Nc1sc2c(c1C#N)CCC2`?
ROS inducer: 13; PD-1 reverse act: -2; NOMO-1 viab: 74
